Data: the supplement of paper PMC10849652
About 8,800 targets were measured; listed, in parts, are those with a hit and a random draw of the rest. About 0.5% of all pairs of compound and target were hits.

compound: COc1cc(Nc2ncc3c(n2)-c2ccc(Cl)cc2C(c2c(F)cccc2OC)=NC3)ccc1C(=O)O [alisertib]; assay: log2 fold change, soluble protein after heating vs DMSO (PISA); higher = thermal stabilisation; K562 lysate, 10 uM; active = over 0.2 and 3.5 SD of the protein, either way, in both replicates (recomputed)
In short: (§1)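 The values are log-two fold changes in thermal stability compared with solvent controls and come from duplicates. They were obtained by TMTpro 16plex LC-MS/MS, with channel sums equalised, on the supernatant after 21,000xg for 90 min. That supernatant came from crude K562 extract at 1 mg/mL protein treated with 10 μM compound for 30 min, heated for 3 min across 48°C-58°C, pooled and brought to 0.5% NP-40 at 4°C.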

UniProt Q13595, sequence (Q13595 whole entry, looked up): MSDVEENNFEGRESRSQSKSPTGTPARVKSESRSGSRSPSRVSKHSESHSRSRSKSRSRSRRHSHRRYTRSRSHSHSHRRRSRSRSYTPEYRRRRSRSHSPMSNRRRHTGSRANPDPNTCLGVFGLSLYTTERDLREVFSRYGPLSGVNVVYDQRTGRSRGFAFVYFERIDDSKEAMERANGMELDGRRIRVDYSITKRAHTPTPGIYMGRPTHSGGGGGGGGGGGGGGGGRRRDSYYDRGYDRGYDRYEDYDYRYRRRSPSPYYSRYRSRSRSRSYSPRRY
UniProt O94842, sequence (O94842 whole entry, looked up): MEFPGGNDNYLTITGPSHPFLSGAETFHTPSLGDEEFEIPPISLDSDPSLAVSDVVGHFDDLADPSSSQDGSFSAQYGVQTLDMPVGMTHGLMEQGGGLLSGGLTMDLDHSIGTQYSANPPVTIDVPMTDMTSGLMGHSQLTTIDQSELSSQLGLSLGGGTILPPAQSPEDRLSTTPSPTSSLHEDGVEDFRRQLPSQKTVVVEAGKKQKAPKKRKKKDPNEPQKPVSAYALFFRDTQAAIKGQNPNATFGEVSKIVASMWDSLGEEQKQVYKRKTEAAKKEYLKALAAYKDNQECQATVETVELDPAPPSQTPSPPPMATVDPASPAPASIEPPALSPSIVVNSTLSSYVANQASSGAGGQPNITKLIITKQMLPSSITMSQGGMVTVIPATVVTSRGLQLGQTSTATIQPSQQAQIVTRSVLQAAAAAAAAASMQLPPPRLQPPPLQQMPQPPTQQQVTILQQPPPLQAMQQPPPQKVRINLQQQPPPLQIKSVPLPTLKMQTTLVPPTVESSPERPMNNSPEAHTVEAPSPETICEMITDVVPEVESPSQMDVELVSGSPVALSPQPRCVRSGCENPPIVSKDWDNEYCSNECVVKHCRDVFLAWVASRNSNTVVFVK
UniProt Q15386, sequence (Q15386 whole entry, looked up): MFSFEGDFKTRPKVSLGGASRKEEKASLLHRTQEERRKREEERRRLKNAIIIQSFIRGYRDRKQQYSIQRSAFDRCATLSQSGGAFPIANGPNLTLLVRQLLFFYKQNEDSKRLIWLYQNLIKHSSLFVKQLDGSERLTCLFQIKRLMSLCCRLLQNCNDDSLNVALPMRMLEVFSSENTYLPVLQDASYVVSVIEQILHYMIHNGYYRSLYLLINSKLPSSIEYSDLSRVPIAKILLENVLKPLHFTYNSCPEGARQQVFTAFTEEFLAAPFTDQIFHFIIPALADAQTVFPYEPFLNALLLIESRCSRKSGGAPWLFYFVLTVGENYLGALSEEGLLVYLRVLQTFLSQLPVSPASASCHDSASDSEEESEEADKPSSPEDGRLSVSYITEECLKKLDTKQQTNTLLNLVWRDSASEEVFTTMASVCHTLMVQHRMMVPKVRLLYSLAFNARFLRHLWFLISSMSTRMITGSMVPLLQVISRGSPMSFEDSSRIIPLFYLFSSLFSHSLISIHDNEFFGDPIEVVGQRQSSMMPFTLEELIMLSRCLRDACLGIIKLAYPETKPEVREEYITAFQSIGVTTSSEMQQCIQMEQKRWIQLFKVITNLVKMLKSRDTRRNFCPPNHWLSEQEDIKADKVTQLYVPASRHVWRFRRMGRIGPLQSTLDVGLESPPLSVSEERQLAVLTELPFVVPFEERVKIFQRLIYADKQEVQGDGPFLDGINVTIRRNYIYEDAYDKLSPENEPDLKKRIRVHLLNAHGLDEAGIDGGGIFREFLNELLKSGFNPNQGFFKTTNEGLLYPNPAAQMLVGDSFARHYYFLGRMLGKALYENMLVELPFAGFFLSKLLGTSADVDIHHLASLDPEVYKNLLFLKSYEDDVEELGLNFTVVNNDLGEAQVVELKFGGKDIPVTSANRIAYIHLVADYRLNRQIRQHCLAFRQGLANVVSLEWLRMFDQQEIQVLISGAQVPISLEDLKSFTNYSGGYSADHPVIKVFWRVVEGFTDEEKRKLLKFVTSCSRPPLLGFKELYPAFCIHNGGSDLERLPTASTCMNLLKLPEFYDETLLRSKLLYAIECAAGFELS
UniProt P09493, sequence (P09493 whole entry, looked up): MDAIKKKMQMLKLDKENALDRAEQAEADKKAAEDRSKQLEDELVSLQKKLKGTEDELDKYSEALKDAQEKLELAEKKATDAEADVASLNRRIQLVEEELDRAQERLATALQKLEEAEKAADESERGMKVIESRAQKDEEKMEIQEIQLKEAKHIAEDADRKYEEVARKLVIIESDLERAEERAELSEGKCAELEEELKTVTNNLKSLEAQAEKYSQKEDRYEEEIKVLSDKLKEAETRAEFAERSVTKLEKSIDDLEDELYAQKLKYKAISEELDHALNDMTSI
UniProt P42167, sequence (P42167 whole entry, looked up): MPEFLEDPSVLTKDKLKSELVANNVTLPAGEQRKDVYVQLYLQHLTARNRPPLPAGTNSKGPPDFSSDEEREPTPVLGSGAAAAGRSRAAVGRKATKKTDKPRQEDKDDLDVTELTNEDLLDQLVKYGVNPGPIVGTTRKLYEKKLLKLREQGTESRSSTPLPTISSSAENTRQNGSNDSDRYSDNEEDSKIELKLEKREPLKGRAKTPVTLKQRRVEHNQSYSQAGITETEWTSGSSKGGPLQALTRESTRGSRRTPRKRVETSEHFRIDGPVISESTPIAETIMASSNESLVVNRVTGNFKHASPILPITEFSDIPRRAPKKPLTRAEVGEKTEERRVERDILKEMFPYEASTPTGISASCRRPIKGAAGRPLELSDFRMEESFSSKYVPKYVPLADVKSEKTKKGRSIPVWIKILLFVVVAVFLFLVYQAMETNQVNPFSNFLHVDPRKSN
UniProt Q96Q05, sequence (Q96Q05 whole entry, looked up): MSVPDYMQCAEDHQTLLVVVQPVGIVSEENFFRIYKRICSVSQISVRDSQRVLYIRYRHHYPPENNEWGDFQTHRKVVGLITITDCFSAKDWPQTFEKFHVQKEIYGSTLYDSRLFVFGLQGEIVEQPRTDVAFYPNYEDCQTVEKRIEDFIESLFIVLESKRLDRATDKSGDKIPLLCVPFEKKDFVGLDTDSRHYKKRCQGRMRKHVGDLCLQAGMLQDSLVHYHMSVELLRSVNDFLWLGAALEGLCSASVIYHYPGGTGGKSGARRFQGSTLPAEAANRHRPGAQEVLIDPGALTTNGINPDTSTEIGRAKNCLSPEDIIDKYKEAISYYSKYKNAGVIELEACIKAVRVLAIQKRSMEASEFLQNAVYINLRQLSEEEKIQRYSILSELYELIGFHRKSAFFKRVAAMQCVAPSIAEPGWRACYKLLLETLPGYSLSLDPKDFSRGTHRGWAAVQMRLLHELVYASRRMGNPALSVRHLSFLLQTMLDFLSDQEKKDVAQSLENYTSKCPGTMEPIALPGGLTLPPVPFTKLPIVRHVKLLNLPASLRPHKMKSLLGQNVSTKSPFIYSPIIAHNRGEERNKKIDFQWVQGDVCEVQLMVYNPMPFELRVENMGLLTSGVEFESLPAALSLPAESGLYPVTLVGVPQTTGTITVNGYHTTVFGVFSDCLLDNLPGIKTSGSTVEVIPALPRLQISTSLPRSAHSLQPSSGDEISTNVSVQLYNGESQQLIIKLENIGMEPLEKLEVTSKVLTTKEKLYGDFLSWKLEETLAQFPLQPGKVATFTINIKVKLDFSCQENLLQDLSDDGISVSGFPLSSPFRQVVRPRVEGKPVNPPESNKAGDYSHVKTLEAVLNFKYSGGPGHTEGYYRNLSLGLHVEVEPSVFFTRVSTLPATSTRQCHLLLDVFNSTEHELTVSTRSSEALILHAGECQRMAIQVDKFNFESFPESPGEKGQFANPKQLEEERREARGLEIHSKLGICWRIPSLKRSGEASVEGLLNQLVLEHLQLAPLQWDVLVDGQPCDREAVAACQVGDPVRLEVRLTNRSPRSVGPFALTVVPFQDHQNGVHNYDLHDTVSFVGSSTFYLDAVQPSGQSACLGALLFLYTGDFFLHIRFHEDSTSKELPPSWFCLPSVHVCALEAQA
UniProt Q5JUR7, sequence (Q5JUR7 whole entry, looked up): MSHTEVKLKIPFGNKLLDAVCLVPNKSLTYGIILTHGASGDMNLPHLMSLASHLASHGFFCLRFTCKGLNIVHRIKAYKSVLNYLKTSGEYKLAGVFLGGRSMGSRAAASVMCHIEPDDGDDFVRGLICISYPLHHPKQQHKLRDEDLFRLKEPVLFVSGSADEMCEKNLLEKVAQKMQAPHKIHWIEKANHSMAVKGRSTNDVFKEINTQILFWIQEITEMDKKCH
UniProt P07437, sequence (P07437 whole entry, looked up): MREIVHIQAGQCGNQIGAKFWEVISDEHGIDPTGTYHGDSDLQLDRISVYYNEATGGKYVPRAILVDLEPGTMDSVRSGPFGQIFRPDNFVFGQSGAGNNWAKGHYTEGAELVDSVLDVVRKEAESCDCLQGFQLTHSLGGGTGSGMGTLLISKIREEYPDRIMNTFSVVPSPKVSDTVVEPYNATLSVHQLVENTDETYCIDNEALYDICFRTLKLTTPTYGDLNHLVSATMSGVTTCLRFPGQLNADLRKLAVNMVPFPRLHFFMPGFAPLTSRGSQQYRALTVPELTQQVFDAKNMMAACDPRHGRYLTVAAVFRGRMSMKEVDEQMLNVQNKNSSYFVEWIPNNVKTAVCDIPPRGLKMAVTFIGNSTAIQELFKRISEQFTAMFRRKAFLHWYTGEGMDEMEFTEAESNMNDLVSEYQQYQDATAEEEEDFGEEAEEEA
UniProt Q96S44, sequence (Q96S44 whole entry, looked up): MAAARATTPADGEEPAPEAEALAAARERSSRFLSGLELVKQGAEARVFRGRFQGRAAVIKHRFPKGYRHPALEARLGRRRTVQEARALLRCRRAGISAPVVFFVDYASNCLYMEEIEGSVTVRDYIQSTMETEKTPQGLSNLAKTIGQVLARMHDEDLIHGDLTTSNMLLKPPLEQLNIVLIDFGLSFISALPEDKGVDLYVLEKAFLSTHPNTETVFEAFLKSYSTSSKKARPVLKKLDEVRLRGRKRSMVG
UniProt O95857, sequence (O95857 whole entry, looked up): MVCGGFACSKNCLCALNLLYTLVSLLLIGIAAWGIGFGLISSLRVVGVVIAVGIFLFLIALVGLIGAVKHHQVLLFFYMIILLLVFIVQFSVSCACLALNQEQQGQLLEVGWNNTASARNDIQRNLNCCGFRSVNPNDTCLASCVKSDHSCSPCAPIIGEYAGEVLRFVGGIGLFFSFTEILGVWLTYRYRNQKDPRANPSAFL

log2 fold change, inactive:
TPP2 (UniProt Q5VZU9) 0.006
TUBGCP3 (UniProt Q96CW5) 0.044
TEX30 (UniProt Q5JUR7) 0.101
TPM1 isoform 4 (UniProt P09493) 0.035
TRAPPC9 isoform 2 (UniProt Q96Q05) -0.036
TUT4 (UniProt Q5TAX3) 0.01
TRIM33 (UniProt H0Y612) -0.006
TECR (UniProt Q9NZ01) 0.053
TP53RK (UniProt Q96S44) 0.001
THEMIS2 (UniProt Q5TEJ8) 0.052
TTC38 (UniProt Q5R3I4) -0.046
TPM4 (UniProt P67936) -0.105
TMOD1 (UniProt P28289) 0.014
TOX4 (UniProt O94842) 0.028
TMEM199 (UniProt Q8N511) 0
UBE4A isoform 2 (UniProt Q14139) 0.018
TMEM87B (UniProt Q96K49) 0.004
TMPO (UniProt P42167) -0.026
TTI2 (UniProt Q6NXR4) 0.004
TUBB3 (UniProt Q13509) 0.007
TUBB (UniProt P07437) 0.014
TLK1 isoform 2 (UniProt Q9UKI8) -0.028
TRA2A (UniProt Q13595) -0.188
TBL2 (UniProt Q9Y4P3) 0.008
UBR4 (UniProt Q5T4S7) 0.001
TPM4 isoform 2 (UniProt P67936) -0.098
TBL3 (UniProt Q12788) 0.015
TTF2 (UniProt Q9UNY4) 0.005
TJP1 isoform 2 (UniProt Q07157) -0.007
TRIM65 (UniProt Q6PJ69) -0.02
UBE3C (UniProt Q15386) 0.022
UBAP2 (UniProt Q5T6F2) 0.005
TUBA1B (UniProt P68363) 0.026
TSPAN13 (UniProt O95857) 0.003

compound: COc1cc2nc(-c3cc(F)ccc3O)nc(N[C@@H]3CNC[C@H]3C(C)(C)O)c2cc1OC; assay: as above
In short: as §1

log2 fold change, inactive:
TPP2 (UniProt Q5VZU9) 0.076
TUBGCP3 (UniProt Q96CW5) -0.017
TEX30 (UniProt Q5JUR7) 0.041
TPM1 isoform 4 (UniProt P09493) -0.012
TRAPPC9 isoform 2 (UniProt Q96Q05) 0.021
TUT4 (UniProt Q5TAX3) -0.014
TRIM33 (UniProt H0Y612) 0.09
TECR (UniProt Q9NZ01) 0.048
TP53RK (UniProt Q96S44) 0.002
THEMIS2 (UniProt Q5TEJ8) -0.159
TTC38 (UniProt Q5R3I4) -0.018
TPM4 (UniProt P67936) 0.012
TMOD1 (UniProt P28289) 0.016
TOX4 (UniProt O94842) -0.013
TMEM199 (UniProt Q8N511) -0.007
UBE4A isoform 2 (UniProt Q14139) 0.013
TMEM87B (UniProt Q96K49) 0.031
TMPO (UniProt P42167) -0.025
TTI2 (UniProt Q6NXR4) 0.024
TUBB3 (UniProt Q13509) 0.007
TUBB (UniProt P07437) -0.012
TLK1 isoform 2 (UniProt Q9UKI8) 0.05
TRA2A (UniProt Q13595) 0.017
TBL2 (UniProt Q9Y4P3) 0.055
UBR4 (UniProt Q5T4S7) 0.001
TPM4 isoform 2 (UniProt P67936) -0.01
TBL3 (UniProt Q12788) 0.006
TTF2 (UniProt Q9UNY4) 0.056
TJP1 isoform 2 (UniProt Q07157) 0.007
TRIM65 (UniProt Q6PJ69) 0.023
UBE3C (UniProt Q15386) 0
UBAP2 (UniProt Q5T6F2) 0.011
TUBA1B (UniProt P68363) -0.004
TSPAN13 (UniProt O95857) 0.043

compound: COc1cc2ncnc(Nc3ccc(F)c(Cl)c3)c2cc1OCCCN1CCOCC1 [gefitinib]; assay: as above
In short: as §1

log2 fold change, inactive:
TPP2 (UniProt Q5VZU9) 0.011
TUBGCP3 (UniProt Q96CW5) 0.056
TEX30 (UniProt Q5JUR7) 0.058
TPM1 isoform 4 (UniProt P09493) 0.008
TRAPPC9 isoform 2 (UniProt Q96Q05) -0.017
TUT4 (UniProt Q5TAX3) -0.007
TRIM33 (UniProt H0Y612) -0.102
TECR (UniProt Q9NZ01) -0.008
TP53RK (UniProt Q96S44) -0.042
THEMIS2 (UniProt Q5TEJ8) 0.025
TTC38 (UniProt Q5R3I4) -0.069
TPM4 (UniProt P67936) 0.033
TMOD1 (UniProt P28289) -0.008
TOX4 (UniProt O94842) -0.016
TMEM199 (UniProt Q8N511) 0.001
UBE4A isoform 2 (UniProt Q14139) -0.041
TMEM87B (UniProt Q96K49) 0.018
TMPO (UniProt P42167) 0.027
TTI2 (UniProt Q6NXR4) -0.034
TUBB3 (UniProt Q13509) -0.016
TUBB (UniProt P07437) -0.031
TLK1 isoform 2 (UniProt Q9UKI8) 0.01
TRA2A (UniProt Q13595) 0.118
TBL2 (UniProt Q9Y4P3) -0.018
UBR4 (UniProt Q5T4S7) -0.029
TPM4 isoform 2 (UniProt P67936) -0.004
TBL3 (UniProt Q12788) -0.123
TTF2 (UniProt Q9UNY4) 0.002
TJP1 isoform 2 (UniProt Q07157) -0.017
TRIM65 (UniProt Q6PJ69) 0.003
UBE3C (UniProt Q15386) -0.026
UBAP2 (UniProt Q5T6F2) 0.014
TUBA1B (UniProt P68363) 0.013
TSPAN13 (UniProt O95857) -0.003
